Data taken from PubChem BioAssay AID1851 (National Center for Advancing Translational Sciences (NCATS), 2009).
Screen size: about 16,000 compounds; about 5,100 (32%) were called active. Inconclusive results (about 25%) are left out. This is one part of the list. Unmarked numbers belong to inactive results. Calls come from the whole dose curve; as a rule, active = well fitted curve in the direction sought with a large enough effect; inconclusive = small, poorly fitted or top-dose-only effect, or effect the other way; inactive = no such curve, though single readings can be large or run the other way.

target: Cytochrome P450 3A4 (Homo sapiens) (UniProt P08684); assay: Cytochrome panel assay with activity outcomes; settings: recombinant CYP, pro-luciferin dealkylation, luminescence, p450-cyp3a4; series mostly up to 57.1 µM; activity, negative = inhibition: at the top concentration
Sequence (P08684 whole entry, looked up): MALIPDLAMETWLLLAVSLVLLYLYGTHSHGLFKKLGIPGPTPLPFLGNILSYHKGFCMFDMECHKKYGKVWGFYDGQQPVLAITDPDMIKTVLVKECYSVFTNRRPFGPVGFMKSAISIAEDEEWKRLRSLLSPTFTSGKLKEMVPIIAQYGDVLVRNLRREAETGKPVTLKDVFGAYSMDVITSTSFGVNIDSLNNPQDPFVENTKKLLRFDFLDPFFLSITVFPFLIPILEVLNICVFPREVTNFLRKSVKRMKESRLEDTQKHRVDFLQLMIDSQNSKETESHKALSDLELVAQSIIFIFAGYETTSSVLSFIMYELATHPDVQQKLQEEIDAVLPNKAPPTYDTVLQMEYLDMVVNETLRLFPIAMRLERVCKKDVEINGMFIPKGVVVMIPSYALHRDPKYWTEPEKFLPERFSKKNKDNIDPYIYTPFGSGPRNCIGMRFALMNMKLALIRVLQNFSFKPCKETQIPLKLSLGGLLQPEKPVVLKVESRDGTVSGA
% is set by controls: 0 for no effect and ±100 for the full control effect.

Row | SMILES | activity, negative = inhibition | AC50
1 | Cc1nonc1NCn1nnc2ccccc21 | 2.63% | 
2 | Cn1c(=O)c(-c2ccc(Cl)cc2)nc2cncnc21 | -13.1% | 
3 | COc1ccc(NC(=O)N2CCCC3(CCN(S(=O)(=O)c4ccccc4)CC3)C2)cc1 |  | 7.94 µM (active)
4 | Cc1cc([N+](=O)[O-])ccc1-c1ccc(C2Nc3ccccc3C(=O)N2O)o1 (stereo not drawn) |  | 7.08 µM (active)
5 | O=C(NCCc1ccc(Cl)cc1)c1ncn[nH]1 | -0.238% [at 2.29 µM] | 
6 | C[C@@H](C(=O)O)c1ccc(C(=O)c2cccs2)cc1 |  | inactive
7 | CC(=O)/C=C/c1ccc2ccccc2n1 | -12.5% | 
8 | COc1ccc(N2CCC(CNC(=O)Nc3ccc(OC)cc3OC)C2)cc1 (stereo not drawn) |  | 7.08 µM (active)
9 | COCCn1c(=S)[nH]c2cc(C(=O)NC(C)C)ccc2c1=O | 13.9% | 
10 | Clc1ccc(/C=N/Nc2nnc(-c3ncc[nH]3)c3ccccc23)cc1 |  | 15.8 µM (active)
11 | COc1ccc(C2C(C#N)=C(N)N(Nc3ccccc3)C3=C2C(=O)CC(C)(C)C3)cc1C (stereo not drawn) |  | 2 µM (active)
12 | Cc1ccc(C)c(NC(=O)c2ncn[nH]2)c1 |  | 14.1 µM (active)
13 | Cc1cc(NC(=O)CSc2nnc(-c3ccccc3)n2Cc2ccco2)no1 |  | 15.8 µM (active)
14 | Cc1ccccc1-c1nc(N2CCNCC2)c2ccccc2n1 |  | 25.1 µM (active)
15 | Cc1ccc(S(=O)(=O)N2CCN(C(=O)CN3CCN(C)CC3)C2)cc1 | -21.9% | 
16 | Cc1cccc(OCCn2c(S(=O)(=O)O)nc3ccccc32)c1 | -2.49% | 
17 | COc1cccc(-c2nccc(NCc3ccccc3)n2)c1 |  | 3.98 µM (active)
18 | C=CCC(C(=O)OC)(C(=O)OC)c1ccc([N+](=O)[O-])cn1 | -25.4% | 
19 | Cc1noc(C)c1C(=O)N1CCC2(CCN(C(=O)NC(C)C)CC2)CC1 | -8.24% | 
20 | FC(F)(F)c1ccccc1-c1cncnc1NCc1cccnc1 |  | 0.631 µM (active)
21 | COc1cc2nc(N(C)CCCNC(=O)[C@@H]3CCCO3)nc(N)c2cc1OC | -10.6% [at 25.6 µM] | 
22 | CC(C)CSC[C@@H]1O[C@H](n2cnc3c(N)nccc32)[C@H](O)[C@@H]1O | -25.4% [at 11.4 µM] | 
23 | Cc1ccc(S(=O)(=O)N2CCN(C(=O)c3ccccc3)C2C(C)C)cc1 (stereo not drawn) |  | 2 µM (active)
24 | N#Cc1cccc(-c2nc(NCc3cccs3)c3ccccc3n2)c1 |  | 3.98 µM (active)
25 | COc1cc(C(=O)Oc2ccccc2/C=N/NC(=O)c2ccc(C)cc2)cc(OC)c1OC | 18.9% | 

Row | SMILES | activity, negative = inhibition | AC50
26 | COc1cc(N=C(N)N=C(N)N)c2ncccc2c1 | -8.88% [at 11.4 µM] | 
27 | C[C@]1(O)CC[C@H]2[C@H]3CC=C4N5CCN=C5CC[C@@]4(C)[C@H]3CC[C@@]21C | -12.7% [at 11.4 µM] | 
28 | CCC(=O)[C@@]1(C)[C@H](C)C[C@@H]2[C@@H]3CCC4=CC(=O)C=C[C@@]4(C)[C@H]3[C@H](O)C[C@]21C |  | inactive
29 | O=S(=O)(c1ccccc1)N1CCC2(CCCN(c3ncccn3)C2)CC1 |  | 12.6 µM (active)
30 | CN(C)CC(O)COc1cccc(OCC(O)CN(C)C)c1 (stereo not drawn) | -0.983% | 
31 | CN(C)Cc1ccc(C(C)(C)C)cc1-c1cc(C(C)(C)C)ccc1CN(C)C | 0.94% [at 11.4 µM] | 
32 | CCOC(=O)c1cc(-c2ccccc2)sc1NC(=O)c1ccc(OC)cc1 | -2.52% | 
33 | CCOc1ccc(CC(C(N)=O)C(N)=O)cc1CN(C)C | -4.85% [at 2.29 µM] | 
34 | CC(=O)c1cccc(NS(=O)(=O)c2ccc(N/C=C\C(=O)c3ccc(F)cc3)cc2)c1 |  | 0.708 µM (active)
35 | COc1ccccc1NC(=S)NC(=O)c1ccc(-c2ccc(Cl)cc2)o1 | -7.71% [at 2.29 µM] | 
36 | Cc1nn(C)cc1C(C(=O)NC1CCCCC1)N(C(=O)Cc1cccs1)c1ccc(C(C)C)cc1 (stereo not drawn) |  | 2.51 µM (active)
37 | Cc1nc(S(=O)(=O)c2cccc(Cl)c2)nc2c1CCC2 | 18.2% [at 2.29 µM] | 
38 | Cc1cc2nc(C3CCCN(C(=O)NCc4ccccc4)C3)[nH]c2cc1C (stereo not drawn) |  | 10 µM (active)
39 | Clc1ccccc1NN(Cc1ccncc1)c1ccccc1Cl |  | 0.251 µM (active)
40 | CO[C@@H]1COC(=O)[C@H]2CCCN2C(=O)[C@@H](C)COC(=O)CCC[C@H]1C | -20.2% [at 11.4 µM] | 
41 | Cc1nc2cc(NC(=O)CSc3nc4c(C)cccc4cc3C#N)ccc2s1 |  | 2.82 µM (active)
42 | CCCNC(=O)N1CCC(C(=O)c2ccc(F)cc2)CC1 | -0.769% [at 2.29 µM] | 
43 | COCC(=O)N1CCC2(CC1)CCN(c1ccccn1)CC2 | 3.62% | 
44 | Cc1cccc(C)c1NC(=O)C(NC=O)c1ccccc1Cl (stereo not drawn) |  | 10 µM (active)
45 | C=CCNc1cnn(-c2ccc(C)cc2)c(=O)c1Cl |  | 4.47 µM (active)
46 | Cc1ccc(OCCNC(=O)c2cncc(Br)c2)cc1C |  | 7.08 µM (active)
47 | C#CCOC(=O)Nc1ccc(=O)n(Cc2c(Cl)cccc2Cl)c1 | -1.17% | 
48 | O=C(O)c1ccccc1C(=O)Nc1nccs1 | -3.78% | 
49 | COC(=O)c1ccc(C23CC2(C(NP(=O)(c2ccccc2)c2ccccc2)c2ccccc2)C3)cc1 (stereo not drawn) |  | 3.16 µM (active)
50 | O=C(O)CSCNC(=O)CC12CC3CC(CC(C3)C1)C2 |  | 0.224 µM (active)

Row | SMILES | activity, negative = inhibition | AC50
51 | CCCCC#Cc1nc(NC)c2ncn([C@@H]3O[C@@H](CO)[C@H](O)[C@H]3O)c2n1 | -29% | 
52 | CNc1ccc(Br)cc(C(=O)/C=C/c2ccc3c(c2)OCO3)c1=O |  | 11.2 µM (active)
53 | CS(=O)(=O)N1CCC2(CCN(c3ccccc3)CC2)CC1 | -15.8% | 
54 | CCC(=O)Nc1ccc(/C(C)=N\NS(=O)(=O)c2ccc(C)cc2)cc1 | -25.1% [at 2.29 µM] | 
55 | CCOC(=O)c1cncc(C(=O)O)c1 | 1.77% [at 2.29 µM] | 
56 | CC(C)[C@]1(Cl)CC[C@@H]2[C@]3(C)CCC[C@@](C)(C(=O)O)[C@H]3C[C@H](Cl)[C@@]2(Cl)[C@H]1Cl | -26.1% [at 11.4 µM] | 
57 | Cc1ccc(NC(=O)CCC(=O)NNS(=O)(=O)c2ccccc2)c(C)c1 | 21.8% [at 2.29 µM] | 
58 | O=C(NCCCN1CCOCC1)c1cc(C(=O)C2CC2)c[nH]1 | -2.72% | 
59 | COc1cc(C2C(C#N)=C(N)OC3=C2C(=O)CCC3)c([N+](=O)[O-])cc1OC (stereo not drawn) |  | 11.2 µM (active)
60 | Cn1nc(C(F)(F)F)c(/C=N/OCc2c(Cl)cccc2Cl)c1Cl | -24.6% | 
61 | CCOc1ccc2[nH]c(=O)c(CN(CCc3ccccc3)C(=O)N3CCCC3)cc2c1 |  | 3.55 µM (active)
62 | COC(=O)C/C=C\[C@@H](C)[C@@H](/C=N\O[C@@H](C)c1cn([C@H]2COC[C@H]2O)nn1)OC | -29.8% [at 11.4 µM] | 
63 | S=c1nc(-c2ccccc2)oc2c1CCCC2 | -8.21% | 
64 | CCCN(CCC)CCCNS(=O)(=O)c1cc(Br)cc2c1N(C(C)=O)CC2 | -10.1% [at 11.4 µM] | 
65 | O=C(NCc1ccccc1)c1onc(CSc2ccc(F)cc2)c1C(=O)NCCCN1CCOCC1 |  | 2.51 µM (active)
66 | CC(C)c1ccc2nc3sc(C(=O)N4CCc5ccccc5C4)c(N)c3cc2c1 | 6.07% [at 2.29 µM] | 
67 | COC(=O)C1CSC(C(=O)OC)N1C(=O)Nc1c(C)cccc1C (stereo not drawn) | -24.2% | 
68 | O=c1cnc2cnc(Oc3ccccc3)nc2n1C1CC1 | -19.7% | 
69 | Cc1cc(C)cc(NC(=O)CCc2nc3ccccc3[nH]2)c1 |  | 2.82 µM (active)
70 | CC1CCCC(C)N1C(=O)c1cc(-c2ccc(Cl)c(Cl)c2)on1 (stereo not drawn) |  | 12.6 µM (active)
71 | CCS(=O)(=O)N1CCC(C(=O)NCCCN2CCCC2)CC1 | -16% | 
72 | COc1cccc(C2C3(C#N)C(N)=NC(OC)(OC)C23C#N)c1 (stereo not drawn) | -16.8% [at 2.29 µM] | 
73 | CCS(=O)(=O)N1CCC(C(=O)NCC2CCCO2)CC1 (stereo not drawn) | 1.97% | 
74 | OCCCSCCO | -9.23% [at 11.4 µM] | 
75 | CC(=O)NCCNc1ncnc2ccc(-c3ccccc3C)cc12 |  | 12.6 µM (active)

Row | SMILES | activity, negative = inhibition | AC50
76 | Cc1ccc(NC(=O)c2sccc2SCc2cccc(C(F)(F)F)c2)cc1 |  | 1 µM (active)
77 | CC1=NN(c2ccc(C)cc2C)C(=O)C1C(c1ccccc1)C1C(=O)N(c2ccc(C)cc2C)N=C1C (stereo not drawn) |  | 11.2 µM (active)
78 | Cc1ccc(-c2nc3c(=O)n(C)c4ccccc4c3o2)cc1 |  | 7.08 µM (active)
79 | C=CCSc1nnc2c(n1)OC(c1c(C)[nH]n(-c3ccccc3)c1=O)Nc1ccccc1-2 (stereo not drawn) |  | 14.1 µM (active)
80 | O=C(c1cccc(F)c1)N1CCC2(CC1)CN(Cc1ccccc1)C2 | -11.9% | 
81 | CC(C)(CNC(=O)c1ccc([N+](=O)[O-])c(Cl)c1)CNC(=O)c1ccc([N+](=O)[O-])c(Cl)c1 |  | 8.91 µM (active)
82 | O=S(=O)(c1ccccc1)N1CCC[C@@]2(CCN(c3cccc(-c4ccccc4)c3)C2)C1 |  | 12.6 µM (active)
83 | COc1cccc(Cn2c(=O)cnc3cnc(OCc4ccccc4)nc32)c1 |  | 12.6 µM (active)
84 | CN(CC(=O)O/N=C(\N)c1ccccn1)S(=O)(=O)c1ccccc1 | 3.62% | 
85 | C[C@@H](C[C@H](N)C(=O)O)C(=O)O | -6.03% [at 11.4 µM] | 
86 | CCCN=C(N)NCCC[C@H](N)C(=O)O | -7.85% | 
87 | O=C(O)c1nn(-c2ccccc2-c2n[nH]c(=O)[nH]c2=O)c(=O)[nH]c1=O | -2.84% [at 11.4 µM] | 
88 | Cc1cc(N2CCN(C)CC2)n2nc(-c3ccc(Cl)cc3)nc2n1 | -14.4% [at 11.4 µM] | 
89 | C/C(=N\NC(N)=S)c1ccc[nH]1 | -6.66% [at 11.4 µM] | 
90 | CN1CCC(=C2c3ccccc3Sc3ccccc32)CC1 | 27.7% [at 25.6 µM] | 
91 | CC(/C=N/NC(=O)c1cccc([N+](=O)[O-])c1)=C\c1ccccc1 | -14.1% | 
92 | CCOC(=O)C1(S(=O)(=O)c2ccccc2)CCN(Cc2ccccc2)CC1 |  | 5.01 µM (active)
93 | CCOc1ccc(C2=[N+]([O-])C(C)(C)N(O)C2(C)C)cc1 | -12.4% | 
94 | O=C(Oc1oc(-c2ccco2)nc1C=Nc1ccc(Cl)cc1)c1ccco1 | 0.287% | 
95 | COc1ccc(-n2c(C)n[nH]c2=O)cc1 | 28.8% | 
96 | Cc1nc(C(=O)Nc2cccc(Cl)c2Cl)nn1-c1cc(OC(C)C)c(Cl)cc1Cl | -26.4% | 
97 | CC(=O)c1c(N=CN(C)C)nc(C)nc1-c1ccccc1 | -8.85% | 
98 | CCOC(=O)c1sc(NC(=O)CSc2nc(C)cc(C)n2)c(C#N)c1C |  | 10 µM (active)
